# Measured values published in the supplement of paper PMC3545927.
# The other results are listed elsewhere or left out. The hit rate among all sequences tested is not known here.
# Target: furin, P09958
# Assay: furin cleavage Z-score vs untreated control; higher = more cleavage, active = 3.5 or more, inactive = 1 or less, 8 variable residues between constant flanks
# Outline: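 Purified furin cleaved 8-mer peptides that were fused to a cDNA oligonucleotide and held on magnetic beads by their N-terminus. Each 0.01 ml reaction used a 1:10 enzyme:substrate ratio in 50 mM HEPES pH 7.5 with CaCl2 and NaCl and ran 7.5, 15 or 30 min. Released DNA was adapter-tagged by PCR and sequenced, and read counts gave abundance. The cleavage Z-score came from log counts against furin-free reactions, lowess-adjusted and scaled by median absolute deviation.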
# Chain of furin, P09958 (P09958 whole entry): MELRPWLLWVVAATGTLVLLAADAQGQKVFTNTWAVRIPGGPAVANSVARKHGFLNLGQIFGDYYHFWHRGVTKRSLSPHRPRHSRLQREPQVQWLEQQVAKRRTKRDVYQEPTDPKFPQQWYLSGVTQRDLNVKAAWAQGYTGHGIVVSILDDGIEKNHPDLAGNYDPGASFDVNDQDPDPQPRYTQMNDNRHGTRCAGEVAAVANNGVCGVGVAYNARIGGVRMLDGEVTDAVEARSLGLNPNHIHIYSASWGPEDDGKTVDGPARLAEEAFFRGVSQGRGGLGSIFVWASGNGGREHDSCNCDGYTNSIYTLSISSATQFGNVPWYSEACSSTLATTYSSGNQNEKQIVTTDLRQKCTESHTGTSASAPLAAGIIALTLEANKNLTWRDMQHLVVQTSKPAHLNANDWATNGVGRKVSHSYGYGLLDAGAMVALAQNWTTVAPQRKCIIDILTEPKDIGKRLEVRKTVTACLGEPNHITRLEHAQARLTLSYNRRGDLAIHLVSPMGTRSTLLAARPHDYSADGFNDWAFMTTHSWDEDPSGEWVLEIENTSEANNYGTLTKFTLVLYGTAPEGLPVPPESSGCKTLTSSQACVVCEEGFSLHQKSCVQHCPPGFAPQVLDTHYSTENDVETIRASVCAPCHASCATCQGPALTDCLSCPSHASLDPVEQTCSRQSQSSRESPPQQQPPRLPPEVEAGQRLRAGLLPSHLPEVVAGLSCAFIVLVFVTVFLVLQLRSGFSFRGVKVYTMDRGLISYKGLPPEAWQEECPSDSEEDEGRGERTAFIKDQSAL
Sequence,furin cleavage Z-score (7.5 min),furin cleavage Z-score (15 min),furin cleavage Z-score (30 min)
CALAAGVGIYAGNASASA [HC1660],0.247 (inactive),-0.366 (inactive),0.0629 (inactive)
CAVGWPAPQGAGNASASA [HC715],0.307 (inactive),1.62,0.189 (inactive)
CAECPCHRPSAGNASASA [HC2340],0.0178 (inactive),-0.268 (inactive),-1.23 (inactive)
CATVDFSLDPAGNASASA [HC891],-0.614 (inactive),-1.09 (inactive),-1.01 (inactive)
CARATRFWDPAGNASASA [FS-2650],-0.242 (inactive),-0.738 (inactive),0.257 (inactive)
CARRTRDLDPAGNASASA [FS-2520],8.58 (active),8.71 (active),7.24 (active)
CARRRRELEPAGNASASA [FS-1867],10.9 (active),11 (active),7.47 (active)
CAPSWGPTDPAGNASASA [HC213],-0.72 (inactive),-1.18 (inactive),1.35
CALGPRFKRLAGNASASA [FS-269],9.05 (active),10.1 (active),9.85 (active)
CAWGSRFKKLAGNASASA [FS-317],0.17 (inactive),-0.284 (inactive),0.58 (inactive)
CAWGPRFKRLAGNASASA [FS-209],6.86 (active),8.43 (active),8.5 (active)
CAWGNRFKKLAGNASASA [FS-315],-1.19 (inactive),0.33 (inactive),-1.11 (inactive)
CAHSKKKCDEAGNASASA [HC858],0.938 (inactive),-0.00521 (inactive),-0.176 (inactive)
CASPPCSAHLAGNASASA [HC2499],1.04,-0.446 (inactive),0.95 (inactive)
CAYVCCSMSYAGNASASA [HC1989],0.374 (inactive),-0.0389 (inactive),0.11 (inactive)
CAVVSCSMSYAGNASASA [HC2037],0.59 (inactive),-1.65 (inactive),0.705 (inactive)
CAPVPCHRPSAGNASASA [HC2319],0.318 (inactive),1.19,0.255 (inactive)
CAIHRRTPRSAGNASASA [FS-1213],10.3 (active),8.47 (active),7.15 (active)
CAGPKDQKRSAGNASASA [FS-1002],0.96 (inactive),0.905 (inactive),0.353 (inactive)
CAPVPRQKRSAGNASASA [FS-1387],10.9 (active),10.8 (active),8.52 (active)
CAPVPRQRRPAGNASASA [FS-557],1.31,0.43 (inactive),-0.0302 (inactive)
CAPVFRQKRSAGNASASA [FS-620],14.1 (active),12.3 (active),9.55 (active)
CARVYRQKRSAGNASASA [FS-561],12.1 (active),12.4 (active),9.77 (active)
CATTPCSGSLAGNASASA [HC1925],-0.297 (inactive),-1.38 (inactive),-1.27 (inactive)
CAMEEPSQHLAGNASASA [HC20],-0.193 (inactive),1.35,1.68

Sequence,furin cleavage Z-score (7.5 min),furin cleavage Z-score (15 min),furin cleavage Z-score (30 min)
CAELQRQKRSAGNASASA [FS-762],10.3 (active),11.5 (active),9.23 (active)
CAIHHRQKRSAGNASASA [FS-540],12 (active),10.4 (active),9.65 (active)
CASLLKVPYFAGNASASA [HC613],-0.873 (inactive),0.367 (inactive),-0.906 (inactive)
CAPGEINRVAAGNASASA [HC1610],0.342 (inactive),1.78,0.355 (inactive)
CAVASRNRRAAGNASASA [FS-147],13.1 (active),12.8 (active),9.83 (active)
CAPARRSVLAAGNASASA [FS-1987],-0.364 (inactive),-0.766 (inactive),-0.871 (inactive)
CAPARRNRRAAGNASASA [FS-837],8.23 (active),9.65 (active),8.04 (active)
CALTTTQWQVAGNASASA [HC494],0.00411 (inactive),-0.467 (inactive),0.941 (inactive)
CACEIYGACYAGNASASA [HC1593],-1.5 (inactive),-1.53 (inactive),-2.18 (inactive)
CAGSPRPRRRAGNASASA [FS-436],7.08 (active),9.3 (active),7.64 (active)
CAPISRPRRRAGNASASA [FS-1648],7.6 (active),8.41 (active),6.07 (active)
CALAARPRRRAGNASASA [FS-815],4.52 (active),6.47 (active),5.7 (active)
CAPISYLKGSAGNASASA [HC739],0.299 (inactive),-0.469 (inactive),-0.42 (inactive)
CAEVYTSTWVAGNASASA [HC2189],0.0489 (inactive),-1.01 (inactive),-0.826 (inactive)
CAESEVPCHRAGNASASA [HC2457],-0.0892 (inactive),0.0197 (inactive),0.878 (inactive)
CAMLECSQHLAGNASASA [HC1685],-0.00687 (inactive),-0.291 (inactive),-0.319 (inactive)
CALPAILSPGAGNASASA [HC1102],-0.355 (inactive),-0.501 (inactive),-0.653 (inactive)
CATTPNSGSWAGNASASA [HC58],-0.658 (inactive),-1.14 (inactive),-1.83 (inactive)
CAMLRRTKRGAGNASASA [FS-691],-0.133 (inactive),-0.069 (inactive),0.376 (inactive)
CASHLRVKRGAGNASASA [FS-1280],7.98 (active),7.64 (active),6.42 (active)
CAKYGRVKRGAGNASASA [FS-1354],0.448 (inactive),0.71 (inactive),0.194 (inactive)
CASADLVVRGAGNASASA [FS-89],0.299 (inactive),-0.542 (inactive),-0.0754 (inactive)
CAHFQRVKRGAGNASASA [FS-1335],7.42 (active),6.93 (active),6.76 (active)
CAMDARHKRGAGNASASA [FS-364],6.41 (active),8.49 (active),7.7 (active)
